LDHA inh – qHTS assay for inhibitors of human lactate dehydrogenase. activity change, % (values are at about 110 or 230 µM). purified LDHA, NADH/diaphorase-resazurin fluorescence; active compounds read low. hit rate 0.15% among 480,000; in the data active = activity change below about -30%; inconclusive = mostly about -25% to -30%;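 also: plate controls were DMSO wells for no effect and wells without enzyme for full effect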
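Remaining NADH was detected by diaphorase (0.133 mg/mL) converting 37 µM resazurin to fluorescent resorufin, read at 0 and 20 minutes. The preceding 5-minute room-temperature reaction used 2 nM LDHA, 0.2 mM sodium pyruvate and 0.06 mM NADH at pH 7.4.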
Nrf2 inh – Nrf2 qHTS screen for inhibitors. Potency, µM (doses to about 46 µM), for inactives: top-dose activity change, negative = inhibition, most hits filed as inhibitors. A549 ARE-Fluc reporter, luciferase luminescence, 18-24 h. AID 504444, 2011. hit rate 2.1% among 360,000; also: potency is read from the fitted curve at half-maximal effect; % is scaled to controls: 0 for no effect and ±100 for the full control effect; nearly all actives have a fitted effect of over 60% in size
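Reporter: ARE-Fluc in A549. Exposure: 18-24 h, 37 °C, 5% CO2, 5% FBS OPTI-MEM. Readouts: fluorescent cytotoxicity (CellTiter-Fluor), then luminescent Nrf2 signal after BugLite.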
Nrf2 activator – qHTS of Nrf2 Activators; hit rate 0.31% among 410,000; AREc32 ARE-luciferase reporter (MCF7-derived line), luminescence, 24 h; Potency, µM (titrated, usually from 46.1 µM), without a hit: at the highest dose activation, usual class: activators; also: potency is read from the fitted curve at half-maximal effect; % of control where 0% means no effect; nearly all actives have a fitted effect of over 65% in size
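AREc32 cells carrying an ARE-driven firefly luciferase reporter were seeded at 1000 cells/well in OPTI-MEM with 5% FBS, then exposed to compound for 24 hr at 37 deg C. Luminescence was read with Steady-Glo after 30 min at RT.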
ALOX12 inh – Primary qHTS assay for inhibitors of human arachidonate 12S-lipoxygenase (ALOX12): Round 2 | purified 12hLO, xylenol orange hydroperoxide absorbance | Potency, µM (titrated, usually from 108 µM), inactives show at the top dose activity change, negative = inhibition, hits mostly inhibitors | hit rate 1.1% among 580,000; also: potency is read from the fitted curve at half-maximal effect; % is scaled to controls: 0 for no effect and ±100 for the full control effect
Target sequence (P18054 whole entry, looked up): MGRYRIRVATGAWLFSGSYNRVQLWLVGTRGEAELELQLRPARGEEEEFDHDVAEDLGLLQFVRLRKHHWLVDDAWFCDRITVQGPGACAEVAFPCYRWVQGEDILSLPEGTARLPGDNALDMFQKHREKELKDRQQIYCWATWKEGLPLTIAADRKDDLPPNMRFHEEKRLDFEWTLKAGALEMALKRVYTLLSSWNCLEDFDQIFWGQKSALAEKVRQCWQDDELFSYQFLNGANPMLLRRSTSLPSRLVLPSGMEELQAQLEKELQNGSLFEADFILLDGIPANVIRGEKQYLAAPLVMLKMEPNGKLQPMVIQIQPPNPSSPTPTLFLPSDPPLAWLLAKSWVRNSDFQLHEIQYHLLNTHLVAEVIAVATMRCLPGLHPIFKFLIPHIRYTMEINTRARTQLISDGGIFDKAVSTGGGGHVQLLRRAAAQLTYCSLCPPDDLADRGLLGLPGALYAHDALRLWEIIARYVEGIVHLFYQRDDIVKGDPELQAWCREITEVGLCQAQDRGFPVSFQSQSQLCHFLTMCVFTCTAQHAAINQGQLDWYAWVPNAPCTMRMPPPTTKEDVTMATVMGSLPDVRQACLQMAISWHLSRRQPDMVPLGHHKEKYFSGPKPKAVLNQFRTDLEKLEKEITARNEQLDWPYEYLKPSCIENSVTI
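Purified human 12hLO (150 nM final) in 25 mM Hepes, 0.01% Triton X-100, pH 7.0 was preincubated 15 min at room temperature with compound. Then 40 uM arachidonic acid was added, 30 min. Hydroperoxide was read by Fe-XO absorbance ratio 573/405 nm.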
A549 tox – Nrf2 qHTS screen for inhibitors: counterscreen for cytotoxicity. A549 ARE-Fluc cells, CellTiter-Fluor viability, 18-24 h. Potency, µM (top dose mostly 46 µM), inactives show at the highest dose activity change, negative = cytotoxicity, usual class: inhibitors. hit rate 0.16% among 390,000. AID 504648, 2011; also: potency is read from the fitted curve at half-maximal effect; % is scaled to controls: 0 for no effect and ±100 for the full control effect
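A549 ARE-Fluc cells in 5% FBS OPTI-MEM, 5000 cells/well, rested 2 h then exposed to compounds in concentration-response for 18-24 h at 37 °C. Viability by CellTiter-Fluor fluorescence (Ex 405/Em 525) after 30 min; luciferase luminescence (BugLite, 15 min, RT) read afterwards.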
ERG-DNA inh – qHTS for Small Molecule Inhibitors of the ERG Ets/DNA interaction; AID 624246, 2012; Potency, µM (titrated, usually from 76.9 µM), for inactives: at the highest dose FP activity, negative = inhibition, actives largely listed as inhibitors; fluorescence polarization, His-ERG Ets domain / labelled DNA; hit rate 0.028% among 370,000; Transcriptional regulator ERG (Homo sapiens), P11308; active = well fitted inhibition curve with a large enough effect in the polarisation, with a control signal flat; inconclusive = small, poorly fitted or top-dose-only effect, or effect the other way, or a change in a side signal; inactive = no such curve, though single readings can be large or run the other way; the % refers to the polarisation;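 also: polarization taken with two DNA probes labelled with fluorescein and Texas red; potency is read from the fitted curve at half-maximal effect; % of control where 0% means no effect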
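His-tagged ERG Ets domain (1 uM in the protein solution; 300mM KCl, 50mM Tris-HCl, 1mM EDTA, 1mM DTT, pH 7.5) received compound, then a probe mix of 5 nM fluorescein-DNA and 100nM Texas-615-DNA. Fluorescence polarization was read for both dyes.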
* hit, by the source's call; i = inactive; ? = inconclusive; . = not tested or not shown; ! = not active in a repeat; [ ] = remark or other dose. A selection: hits, their analogues and other compounds. The true share with any hit is near 2.7%. Unless noted, calls follow the shape of the dose curve; as a rule, active = well fitted curve in the direction sought with a large enough effect; inconclusive = small, poorly fitted or top-dose-only effect, or another doubt; inactive = no such curve, though single readings can be large; an effect the other way counts as inactive or inconclusive.

SMILES	LDHA inh	Nrf2 inh	Nrf2 activator	ALOX12 inh	A549 tox	ERG-DNA inh
COc1ccc(-c2[nH]c(-c3cc(OC)c4c(c3)OCO4)nc2-c2ccccc2)cc1	0	23µM*	2%	0%	?	-1%
Cn1c(=O)n(C)c2cc(NS(=O)(=O)c3ccc(F)cc3)c(NCc3ccccc3)cc21	20	?	13µM*	-75%	3%	6%
Cc1ccccc1-c1nc(Nc2ccncc2)c2ccccc2n1	.	.	.	35µM*	.	.
CCSc1oc(-c2ccc(F)cc2)nc1S(=O)(=O)c1ccc(C)cc1	7	-12%[9.27 µM]	-1%	40µM*!	0%	-1%
Cc1ccc(S(=O)(=O)CC2CSc3nc(N)cc(=O)n32)cc1 (stereo not given)	-1	-11%	-1%	6%	-13%	-2%
Cc1ccc(-c2nnc(Nc3ccc4c(c3)nc(C)n4C)c3ccccc23)cc1	-7	21µM*	3%	5%	?	.
COc1cc(NC(=O)c2cc3c(C)nc4ccccc4c3o2)cc(OC)c1OC	-4	-21%	3%	-3%	3%	8%
COc1cccc(C2=Cc3ccc(F)cc3C(CC(C)=O)N2c2ccc(-c3cncnc3)cc2)c1 (stereo not given)	21	.	5%	32µM*	.	.
Oc1ccc(-c2nc(C3CC3)nc3c2CN(Cc2ccc(C(F)(F)F)cc2)CC3)cc1	.	.	.	24%	.	.
Cc1ccc(NC(=O)Cc2ccc(-n3c(C)nc4cccnc43)cc2)c(Cl)c1	-7	21µM*	0%	1%	-11%	-3%
CC(C)c1nnc(NC(=O)c2cc(=O)c3ccccc3o2)s1	1	.	.	?	.	.
Cc1ccc(-c2nn(-c3ccccc3)cc2C=C2C(=O)CC(C)(C)CC2=O)cc1	-5	?	8%	7.9µM*	-1%	-2%
Cc1cc(OCC(=O)Nc2ccc3c(c2)OCCO3)c2c(C)cc(=O)oc2c1	7	.	.	42%	.	.
COc1ccc(-n2cnnc2SCC(=O)Nc2cc(S(=O)(=O)N3CCCCC3)ccc2C)cc1	-9	?	3%	-2%	-12%	-9%
Cc1ccc(-n2nnnc2SCC(=O)N2CCc3ccccc3C2)cc1	6	5%	2%	23%	10%	0%
COc1ccc(O)c(C(=O)/C=C/c2ccc(C)cc2)c1	17	.	.	?	.	.
Cc1c(CCl)cc(C(=O)O)cc1CCl	2	.	.	5.6µM*	.	.
CCc1cccc(NC(=O)Cn2c(=O)n3nc(-c4cccc(F)c4)nc3c3ccccc32)c1	-1	.	5.6µM*	-29%	-3%	1%
Cc1c(C(=O)O)c(O)cc2c1C(=O)c1c(O)c([C@H]3O[C@H](CO)[C@@H](O)[C@H](O)[C@H]3O)c(O)c(O)c1C2=O	15	.	.	.	.	.
CC12CCC(=O)C=C1CCC1C2CCC2(C)C(c3csc(N)n3)CCC12 (stereo not given)	-4	18µM*	3%	?	?	2%
CCSc1ncc(Cl)c(C(=O)N(Cc2ccccc2)Cc2ccco2)n1	-8	?	0%	-9%	0%	1%
O=[N+]([O-])c1ccc(NN=Cc2ccco2)nc1	-5	?	0.89µM*	-21%	?	8%
Cc1ccc(-c2ccc(/C=C/C(=O)c3ccccc3)o2)cc1Cl	5	.	.	11µM*	.	.
COc1ccc(Cn2cccc(NC(=O)Nc3ccc(F)cc3)c2=O)cc1	5	?	4%	-26%	-1%	-7%
COc1cc(/C=N/n2c(-c3ccccc3)n[nH]c2=S)cc(OC)c1OC	-10	3%	4%	28µM*	-2%	2%
SMILES	LDHA inh	Nrf2 inh	Nrf2 activator	ALOX12 inh	A549 tox	ERG-DNA inh
Cc1cc(C)c(C#N)c(SCC(=O)c2cccs2)n1	-1	13%	?	0%	6%	-4%
O=C(NC1CC1)c1ccc(Sc2ccccn2)cc1	0	.	.	-5%	.	.
CC(C)NS(=O)(=O)c1cccc(C(=O)OCc2nc3ccccc3o2)c1	-2	.	.	-8%	.	.
Cc1cccnc1NC(=O)c1cnc2ccccc2n1	4	.	.	4%	.	.
Cc1cccc(C(=O)Nc2ccc(C(=O)OCc3cc(=O)n4ccsc4n3)cc2)c1	-10	.	.	?	.	.
CCN(CC)S(=O)(=O)c1cccc(NC(=O)Nc2cccc(C(F)(F)F)c2)c1	2	2.6µM*	-2%	.	?	?
CN(CC(O)CON=C1c2ccccc2-c2ccccc21)S(=O)(=O)c1ccc(Br)cc1 (stereo not given)	-4	21µM*	2%	-6%	?	24%
CCS(=O)(=O)c1ncc(Cl)c(C(=O)N(Cc2ccccc2)c2ccc(OC)cc2)n1	-7	23µM*	?	-15%	?	3%
Oc1ccc(-c2nc(-c3ccc(Cl)cc3)cs2)cc1	0	.	.	14µM*	.	.
O=C(NC(=S)Nc1ccccc1N1CCN(C(=O)c2ccccc2)CC1)c1cccs1	-3	16%	-1%	16µM*	3%	5%
CCOC(=O)c1ccc2c3c(cccc13)CC2	-2	.	.	-10%	.	.
C/C=C(/C)C(=O)OC1CC(C)(C)C[C@H]2C3=CC[C@@H]4[C@@]5(C)CCC(O[C@@H]6O[C@@H](C(=O)O)[C@@H](O)C(O[C@@H]7OC[C@H](O)[C@@H](O)[C@@H]7O[C@@H]7OC(CO)C(O)[C@@H](O)[C@@H]7O)C6O[C@@H]6OC(CO)C(O)C(O)C6O)[C@@](C)(CO)[C@@H]5CC[C@]4(C)[C@]3(C)CC(O)[C@@]12CO (stereo not given in full)	5	?	-3%	.	?	-10%
O=[N+]([O-])c1ccc(CN2CCN(c3ccc4ccccc4n3)CC2)cc1	-10	?	0%	50µM*	6%	-1%
O=C1CCC(C(=O)Nc2cccc(S(=O)(=O)Nc3ccccc3F)c2)=NN1	-5	26µM*	2%	32µM*	2%	1%
CC(=O)C1CCC2C3CCC4=CC(=O)CCC4(C)C3C(O)CC12C (stereo not given)	.	.	.	3%	.	.
Fc1ccccc1-c1ccc(/C=N/Nc2nc3ccccc3[nH]2)o1	-1	?	11µM*	-22%	4%	2%
Cc1nc2ccccc2c2oc(C(=O)NCC3COc4ccccc4O3)cc12 (stereo not given)	-3	16µM*	-1%	-2%[57.4 µM]	-24%	1%
